Each structure is given as a SMILES string. Inconclusive results are not listed. The source made the active and inactive calls. Rule for the calls: active = hit-call score of the fitted dose curve at least 0.9, where 1 is the maximum; inconclusive = response in the unintended direction; inactive = score below 0.9.

A short description of this test: ACEA_ER_AUC_viability: ACEA Biosciences xCELLigence Real-Time Cell Analysis on Estrogen Receptor Agonism for Viability (AID 2283782).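 Note: hit means loss of impedance signal meaning reduced cell growth or viability.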 The gist of the method:
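Read-out: real-time electrical impedance (RT-CES) area under curve, loss of signal taken as reduced viability, normalized to DMSO baseline. T-47D cells, charcoal-stripped serum medium, compounds up to 100 uM final, continuous exposure, 80 h.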
`CC(=O)Nc1ccc(N=Nc2cc(C)ccc2O)cc1`: the outcome was inactive.

Turning to `CO[Si](OC)(c1ccccc1)c1ccccc1`, the AC50 (commonly the concentration giving half of the maximal activity seen) is 79.9 µM (active).

For the compound `O=S(=O)(O)c1ccc2ccccc2c1`, the compound was classed as inactive.

Take `Cc1cccc(N(C)C)c1`: the AC50 is 25.6 µM (active).

As for `CCCCCCS`, the AC50 was 50 µM (active).

In the case of `CC/C=C\CCOC(=O)c1ccccc1`, the AC50 is 76.7 µM (active).

Regarding `CC(C)(C)c1ccc(OC2CCCCC2O)cc1` (centres undefined), the compound was classed as inactive.

Regarding `COC(OC(C)=O)c1ccccc1` (centres undefined), the compound was called inactive.

Consider `O=S(=O)(O)C(F)(F)C(F)(F)C(F)(F)C(F)(F)C(F)(F)C(F)(F)C(F)(F)F`, for which the outcome was inactive.

Take `OCC(F)(F)C(F)(F)C(F)(F)F`: the call was inactive.

As to `C=C(C)C(=O)OCC(F)(F)C(F)(F)C(F)(F)C(F)(F)C(F)(F)C(F)(F)C(F)(F)F`, the compound was called inactive.

On to `C=CC(F)(F)C(F)(F)C(F)(F)C(F)(F)C(F)(F)C(F)(F)C(F)(F)C(F)(F)C=C`, for which the outcome was inactive.

Turning to `O=C(OCCOCCOCCOC(=O)c1ccccc1)c1ccccc1`, the outcome was inactive.

On to `c1ccc(-c2ccccc2-c2ccccc2)cc1`, for which the AC50 is 78.7 µM (active).

On to `FC(F)(F)C(F)(F)CNCC(F)(F)C(F)(F)F`, for which the outcome was inactive.

With `FC(F)(F)C(F)(F)C(F)(F)C(F)(F)C(F)(F)C(F)(F)C(F)(F)C(F)(F)CCS`, the compound was called inactive.

`O=C(O)C(F)(OC(F)(F)C(F)(OC(F)(F)C(F)(OC(F)(F)C(F)(F)C(F)(F)F)C(F)(F)F)C(F)(F)F)C(F)(F)F` (centres undefined): the result was inactive.

`CC(C)OC(=O)c1ccccc1C(=O)OC(C)C`: the outcome was inactive.

Take `O=C(O)C(F)(F)C(F)(F)C(F)(F)C(F)(F)C(F)(F)C(F)(F)C(F)(F)C(F)(F)C(F)(F)C(F)(F)C(F)(F)C(F)(F)F`: the AC50 was 19.3 µM (active).
